Inconclusive results are not listed. Where a call stands in place of a potency, no number is given. Active and inactive are the calls of the source. The call rests on the fitted dose curve.
Target: Retinoic acid receptor RXR-alpha (Homo sapiens) (UniProt P19793)
Experiment: qHTS assay to identify small molecule agonists of the RXR signaling pathway (AID 1159527); further: nearly all actives have a fitted effect of over 35% in size
Conditions: HEK293T RXRa-UAS-bla, beta-lactamase ratio, 16 h; series mostly up to 76.8 µM
From the text: U.S. Tox21 Program National Center for Advancing Translational Sciences [NCATS] NIH Chemical Genomics Center [NCGC] U.S. Environmental Protection Agency [EPA] National Institutes of Environmental Health Sciences [NIEHS] National Toxicology Program [NTP] U.S. Food and Drug Administration [FDA] Tox21 Assay Overview: The Retinoid X receptor (RXR), a nuclear hormone receptor expressed in liver, spleen, placenta, epidermis, central nervous system. These receptors are able to form homo and heterodimers with other nuclear receptors and due to this heterodimerizing ability, RXR functions as master regulators producing diverse physiological effects. Three subtypes of RXR exist; alpha, beta and gamma. Retinoid X receptor alpha (RXR-alpha) has potential roles in metabolic signaling pathways, skin alopecia, dermal cysts, cardiac development, insulin sensitization etc. Therefore screening environmental chemicals on RXR-alpha signaling can be used for the studies focused on such therapeutic applications. For quantification of RXR-alpha ligands signaling, GeneBLAzer RXR alpha-UAS-bla HEK 293T (Life Technologies, Carlsbad, CA) cells containing a beta-lactamase reporter-gene under control of Retinoid X receptor-alpha response element were used to screen Tox21 10K library.
Tox21 Assay Protocol Summary: RXR-alpha HEK 293T cells were dispensed at 2,000 cells/6 uL of assay medium containing 2% charcoal-stripped FBS using a Multidrop Combi (ThermoFisher Scientific, Waltham, MA) dispenser. The assay was performed in black wall/clear-bottom 1536-well plates (Greiner Bio-One North America Inc. Monroe, NC). 9-cis retinoic acid was used as a positive control in the agonist mode screen. After the assay plates were incubated at 37 C and 5% CO2 for 5 hr, 23 nL of compounds dissolved in DMSO, positive controls or DMSO only were transferred to the assay plate by a Pintool station (Kalypsys, San Diego, CA). The assay plates were incubated at 37 C and 5% CO2 for 16 hr. One uL of LiveBLAzer B/G FRET substrate (Life Technologies) was added using a Flying Reagent Dispenser (Aurora Discovery, San Diego, CA) and the plates were incubated at room temperature for 2 hr. Fluorescence intensity (405 nm excitation, 460/530 nm emission) was measured using an Envision plate reader (PerkinElmer, Shelton, CT).

Chain of Retinoic acid receptor RXR-alpha (Homo sapiens) (P19793 whole entry, looked up): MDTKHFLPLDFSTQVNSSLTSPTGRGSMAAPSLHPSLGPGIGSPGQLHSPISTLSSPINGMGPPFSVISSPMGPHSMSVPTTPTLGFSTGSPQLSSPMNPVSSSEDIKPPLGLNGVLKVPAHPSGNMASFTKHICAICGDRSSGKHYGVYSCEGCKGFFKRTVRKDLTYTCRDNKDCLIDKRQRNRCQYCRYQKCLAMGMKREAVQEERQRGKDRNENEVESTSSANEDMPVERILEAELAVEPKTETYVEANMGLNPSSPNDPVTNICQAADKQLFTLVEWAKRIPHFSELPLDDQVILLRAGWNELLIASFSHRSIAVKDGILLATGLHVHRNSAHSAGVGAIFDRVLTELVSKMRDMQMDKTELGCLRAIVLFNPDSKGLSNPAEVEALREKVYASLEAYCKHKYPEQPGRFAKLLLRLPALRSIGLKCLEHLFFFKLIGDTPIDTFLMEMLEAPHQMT

| Structure (SMILES) | Potency |
| --- | --- |
| C1CCC2(CCCCO2)OC1 | inactive |
| CC(C)CCCO | inactive |
| C=CC(C)(CCC=C(C)C)OC(=O)CC (stereo not given) | inactive |
| C=CC(=O)OCCCl | inactive |
| O=S(=O)(O)c1cc(O)c(O)c(S(=O)(=O)O)c1 | inactive |
| CC(C)COC(=O)c1ccc(N)cc1 | inactive |
| c1coc(CNc2ncnc3nc[nH]c23)c1 | inactive |
| CC(=O)c1cnccn1 | inactive |
| [K+] | inactive |
| COc1cc(C)nc(-n2nc(C)cc2OC)n1 | inactive |
| CC(=O)N[C@H]1[C@H]([C@H](O)[C@H](O)CO)OC(C(=O)O)=C[C@@H]1N=C(N)N | inactive |
| CCCCCCCCCCCCCCC(=O)O | inactive |
| CC(=O)O[C@@]12CO[C@@H]1C[C@H](O)[C@@]1(C)C(=O)[C@H](O)C3=C(C)[C@@H](OC(=O)[C@H](O)[C@@H](NC(=O)OC(C)(C)C)c4ccccc4)C[C@@](O)([C@@H](OC(=O)c4ccccc4)[C@H]21)C3(C)C | inactive |
| CC(COc1ccccc1)NN (stereo not given) | inactive |
| CC(=O)Oc1cccc(C)c1 | inactive |
| Cc1coc2ccccc2c1=O | inactive |
| Cc1ccccc1N=C(N)N=C(N)N | inactive |
| C=C(C)C(=O)OCC(O)CO (stereo not given) | inactive |
| CC[N+](CC)(CC(=O)Nc1c(C)cccc1C)Cc1ccccc1 (tested in a mixture with another compound) | inactive |
| CCCCS(=O)(=O)N[C@@H](Cc1ccc(OCCCCC2CCNCC2)cc1)C(=O)O | inactive |

| Structure (SMILES) | Potency |
| --- | --- |
| CC(C)C1CCC(O)CC1 (stereo not given) | inactive |
| CC1(C)OC[C@@H](COC(=O)CCc2ccc(OC[C@@H](O)CNCCNC(=O)N3CCOCC3)cc2)O1 | inactive |
| CC1=CC(=O)[C@H]2C[C@@H]1C2(C)C | inactive |
| COCCOCC(OC)OC | inactive |
| CCCO[Si](OCCC)(OCCC)OCCC | inactive |
| CC(=O)Nc1ccc(OCC(O)CNC(C)C)cc1 (stereo not given) | inactive |
| C[N+]12CCC(CC1)C(OC(=O)C(O)(c1ccccc1)c1ccccc1)C2 (stereo not given) | inactive |
| CCCCCCC1CCC(=O)O1 (stereo not given) | inactive |
| C[N+](C)(C)CCCCCCCCCC[N+](C)(C)C | inactive |
| NS(=O)(=O)Cc1noc2ccccc12 | inactive |
| CCCCCCCCCCCCSC | inactive |
| CC(C)CC(C)(N)C#N (stereo not given) | inactive |
| NCCCC(N)(C(=O)O)C(F)F (stereo not given) | inactive |
| CCCCN(CCC(=O)OCC)C(C)=O | inactive |
| O=S(=O)(O)c1cccc(S(=O)(=O)O)c1 | inactive |
| Cc1ccc(C(=O)c2ccccc2)cc1 | inactive |
| OCCc1ccccn1 | inactive |
| CNCC(O)c1ccc(O)c(O)c1 (stereo not given) | inactive |
| CCC(C)(CN(C)C)OC(=O)c1ccccc1 (stereo not given) | inactive |
| CC(C)=CCC/C(C)=C/C#N | inactive |

From PubChem BioAssay (Tox21)
